Reference: PubChem BioAssay AID1159580 (chemical genetic matrix, 2015)
“And” between values parts separate entries of the source, which are not always exact repeats. Identical values can stand only once. The whole screen tested about 5,500 compounds, of which about 2,000 (36%) were called active. Another 18% or so got no clear call; they are omitted. Rule as the data show it: active = normalized growth mostly below about 0.91 (no sharp cut-off); inconclusive = no clear call, values can overlap the other calls; inactive = mostly above about 0.92. Some of the results follow.

Experiment: chemical genetic growth profiling, strain panel (AID 1159580);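 also: tested at 20 µM; growth read once vehicle control cultures reached saturation at 30 °C; 1 = growth at the plate median or of vehicle wells; lower values mean less growth of the strain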
Conditions: growth OD

Measured: normalized growth

O=C(O)C(O)C(O)C(O)C(O)C(=O)O (stereo unspecified)
inactive: S. cerevisiae deletion strains, locus YBR021W, strain FUR4, stronger effect = lower value 0.99 | S. cerevisiae deletion strains, locus YBR229C, strain ROT2, stronger effect = lower value 0.998 | S. cerevisiae deletion strains, locus YCL029C, strain bik1, stronger effect = lower value 0.982 | S. cerevisiae deletion strains, locus YDL035C, strain GPR1, stronger effect = lower value 1.04 | S. cerevisiae deletion strains, locus YDL074C, strain BRE1, stronger effect = lower value 1.04 | S. cerevisiae deletion strains, locus YDL101C, strain DUN1, stronger effect = lower value 0.988 | S. cerevisiae deletion strains, locus YDL185W, strain tfp1, stronger effect = lower value 1 | S. cerevisiae deletion strains, locus YDL192W, strain arf1, stronger effect = lower value 0.993 | S. cerevisiae deletion strains, locus YDR101C, strain arx1, stronger effect = lower value 0.983 | S. cerevisiae deletion strains, locus YDR150W, strain NUM1, stronger effect = lower value 1.02 | S. cerevisiae deletion strains, locus YDR162C, strain NBP2, stronger effect = lower value 1.01 | S. cerevisiae deletion strains, locus YDR318W, strain mcm21, stronger effect = lower value 1 | S. cerevisiae deletion strains, locus YDR388W, stronger effect = lower value 0.993 | S. cerevisiae deletion strains, locus YDR502C, strain sam2, stronger effect = lower value 0.991 | S. cerevisiae deletion strains, locus YEL061C, strain CIN8, stronger effect = lower value 1.06 | S. cerevisiae deletion strains, locus YER110C, stronger effect = lower value 0.982 | S. cerevisiae deletion strains, locus YER155C, strain BEM2, stronger effect = lower value 0.994 | S. cerevisiae deletion strains, locus YER167W, strain BCK2, stronger effect = lower value 1 | S. cerevisiae deletion strains, locus YGL078C, strain dbp3, stronger effect = lower value 0.994 | S. cerevisiae deletion strains, locus YGL086W, strain mad1, stronger effect = lower value 0.966 | S. cerevisiae deletion strains, locus YGL248W, strain PDE1, stronger effect = lower value 0.997 | S. cerevisiae deletion strains, locus YGR078C, strain PAC10, stronger effect = lower value 0.997 | S. cerevisiae deletion strains, locus YGR135W, strain pre9, stronger effect = lower value 0.991 | S. cerevisiae deletion strains, locus YGR229C, strain SMI1, stronger effect = lower value 1.03 | S. cerevisiae deletion strains, locus YGR252W, strain gcn5, stronger effect = lower value 1.04 | S. cerevisiae deletion strains, locus YHR030C, strain SLT2, stronger effect = lower value 1 and 0.993 | S. cerevisiae deletion strains, locus YHR079C, strain IRE1 (second series), stronger effect = lower value 0.99 | S. cerevisiae deletion strains, locus YHR079C, strain IRE1, stronger effect = lower value 1 | S. cerevisiae deletion strains, locus YHR094C, strain hxt1, stronger effect = lower value 0.989 | S. cerevisiae deletion strains, locus YHR129C, strain ARP1, stronger effect = lower value 1.01 | S. cerevisiae deletion strains, locus YHR200W, strain rpn10, stronger effect = lower value 0.983 | S. cerevisiae deletion strains, locus YIL066C, strain RNR3, stronger effect = lower value 0.985 | S. cerevisiae deletion strains, locus YIL073C, strain SPO22, stronger effect = lower value 1.01 | S. cerevisiae deletion strains, locus YIL125W, strain kgd1, stronger effect = lower value 0.984 | S. cerevisiae deletion strains, locus YIR030C, strain dcg1, stronger effect = lower value 0.986 | S. cerevisiae deletion strains, locus YJL095W, strain BCK1, stronger effect = lower value 1.02 and 0.995 | S. cerevisiae deletion strains, locus YJL134W, strain LCB3, stronger effect = lower value 1 | S. cerevisiae deletion strains, locus YJL168C, strain set2, stronger effect = lower value 0.988 | S. cerevisiae deletion strains, locus YJL187C, strain SWE1 (second series), stronger effect = lower value 0.996 | S. cerevisiae deletion strains, locus YJR043C, strain POL32, stronger effect = lower value 1.01 | S. cerevisiae deletion strains, locus YJR066W, strain TOR1, stronger effect = lower value 0.942 | S. cerevisiae deletion strains, locus YKL009W, strain mrt4, stronger effect = lower value 0.966 | S. cerevisiae deletion strains, locus YKL068W, stronger effect = lower value 0.998 | S. cerevisiae deletion strains, locus YKL085W, strain MDH1 (second series), stronger effect = lower value 0.983 | S. cerevisiae deletion strains, locus YKL085W, strain MDH1, stronger effect = lower value 0.983 | S. cerevisiae deletion strains, locus YKL190W, strain CNB1, stronger effect = lower value 1.03 | S. cerevisiae deletion strains, locus YKR001C, strain vps1, stronger effect = lower value 0.985 | S. cerevisiae deletion strains, locus YLR039C, strain RIC1, stronger effect = lower value 1.07 | S. cerevisiae deletion strains, locus YLR058C, strain SHM2, stronger effect = lower value 1 | S. cerevisiae deletion strains, locus YLR102C, strain apc9, stronger effect = lower value 0.99 | S. cerevisiae deletion strains, locus YLR113W, strain HOG1, stronger effect = lower value 0.995 | S. cerevisiae deletion strains, locus YLR262C, strain YPT6, stronger effect = lower value 1.14 | S. cerevisiae deletion strains, locus YLR268W, strain sec22, stronger effect = lower value 0.972 | S. cerevisiae deletion strains, locus YLR330W, strain CHS5, stronger effect = lower value 0.992 | S. cerevisiae deletion strains, locus YLR342W, strain FKS1 (second series), stronger effect = lower value 1 | S. cerevisiae deletion strains, locus YLR371W, strain rom2, stronger effect = lower value 0.977 | S. cerevisiae deletion strains, locus YLR418C, strain cdc73, stronger effect = lower value 0.993 | S. cerevisiae deletion strains, locus YML016C, strain PPZ1, stronger effect = lower value 0.982 | S. cerevisiae deletion strains, locus YML032C, strain rad52, stronger effect = lower value 1.02 | S. cerevisiae deletion strains, locus YML124C, strain tub3, stronger effect = lower value 0.985 | S. cerevisiae deletion strains, locus YMR078C, strain ctf18, stronger effect = lower value 0.983 | S. cerevisiae deletion strains, locus YMR223W, strain ubp8, stronger effect = lower value 1.01 | S. cerevisiae deletion strains, locus YMR263W, strain SAP30, stronger effect = lower value 1 | S. cerevisiae deletion strains, locus YMR307W, strain GAS1, stronger effect = lower value 1.1 | S. cerevisiae deletion strains, locus YNL067W, strain RPL9B, stronger effect = lower value 1 | S. cerevisiae deletion strains, locus YNL183C, strain NPR1, stronger effect = lower value 0.909 | S. cerevisiae deletion strains, locus YNL233W, strain BNI4, stronger effect = lower value 1 | S. cerevisiae deletion strains, locus YNL250W, strain rad50, stronger effect = lower value 0.972 | S. cerevisiae deletion strains, locus YNL271C, strain bni1, stronger effect = lower value 0.984 | S. cerevisiae deletion strains, locus YNL298W, strain CLA4, stronger effect = lower value 0.992 | S. cerevisiae deletion strains, locus YNL307C, strain MCK1, stronger effect = lower value 0.979 | S. cerevisiae deletion strains, locus YNL322C, strain KRE1, stronger effect = lower value 1 | S. cerevisiae deletion strains, locus YNR052C, strain pop2, stronger effect = lower value 1 | S. cerevisiae deletion strains, locus YOL006C, strain TOP1, stronger effect = lower value 0.989 | S. cerevisiae deletion strains, locus YOL012C, strain htz1 0.785 | S. cerevisiae deletion strains, locus YOL147C, strain pex11, stronger effect = lower value 0.991 | S. cerevisiae deletion strains, locus YOR061W, strain CKA2, stronger effect = lower value 0.997 | S. cerevisiae deletion strains, locus YOR069W, strain VPS5, stronger effect = lower value 1 | S. cerevisiae deletion strains, locus YOR136W, strain idh2, stronger effect = lower value 0.983 | S. cerevisiae deletion strains, locus YOR144C, strain elg1, stronger effect = lower value 0.982 | S. cerevisiae deletion strains, locus YOR184W, strain ser1, stronger effect = lower value 0.993 | S. cerevisiae deletion strains, locus YOR231W, strain MKK1, stronger effect = lower value 1.01 | S. cerevisiae deletion strains, locus YOR316C, strain cot1, stronger effect = lower value 0.983 | S. cerevisiae deletion strains, locus YPL241C, strain CIN2, stronger effect = lower value 1.05 | S. cerevisiae deletion strains, locus YPL256C, strain CLN2, stronger effect = lower value 0.978 | S. cerevisiae deletion strains, locus YPR119W, strain clb2, stronger effect = lower value 0.986 | S. cerevisiae deletion strains, locus YPR141C, strain kar3, stronger effect = lower value 0.986 | S. cerevisiae deletion strains, locus YPR163C, strain tif3, stronger effect = lower value 0.982 | S. cerevisiae deletion strains, locus YPR167C, strain met16, stronger effect = lower value 0.988 | S. cerevisiae deletion strains, strain wtn01, stronger effect = lower value 0.971 | S. cerevisiae strains, strain wild type, stronger effect = lower value 1.03
